Source: the supplement of paper PMC11732987, “Enantioselective OTUD7B fragment discovery through chemoproteomics screening and high-throughput optimisation” (Communications Chemistry, 2025)

What was measured:
Assay in all cases: log2 ratio of Biotin-Ahx-Ub-VS probe labelling (fragment/DMSO); higher = less target engagement (more negative = stronger competition), active = hit call of the paper (q ≤ 0.05, log2 ratio ≤ -1)
Conditions in all cases: compound concentration: 200 uM; treatment time: 3 h
[1] = molecular target: USP34 (UniProt Q70CQ2)
USP34, sequence (Q70CQ2 whole entry, the tested form may be a part): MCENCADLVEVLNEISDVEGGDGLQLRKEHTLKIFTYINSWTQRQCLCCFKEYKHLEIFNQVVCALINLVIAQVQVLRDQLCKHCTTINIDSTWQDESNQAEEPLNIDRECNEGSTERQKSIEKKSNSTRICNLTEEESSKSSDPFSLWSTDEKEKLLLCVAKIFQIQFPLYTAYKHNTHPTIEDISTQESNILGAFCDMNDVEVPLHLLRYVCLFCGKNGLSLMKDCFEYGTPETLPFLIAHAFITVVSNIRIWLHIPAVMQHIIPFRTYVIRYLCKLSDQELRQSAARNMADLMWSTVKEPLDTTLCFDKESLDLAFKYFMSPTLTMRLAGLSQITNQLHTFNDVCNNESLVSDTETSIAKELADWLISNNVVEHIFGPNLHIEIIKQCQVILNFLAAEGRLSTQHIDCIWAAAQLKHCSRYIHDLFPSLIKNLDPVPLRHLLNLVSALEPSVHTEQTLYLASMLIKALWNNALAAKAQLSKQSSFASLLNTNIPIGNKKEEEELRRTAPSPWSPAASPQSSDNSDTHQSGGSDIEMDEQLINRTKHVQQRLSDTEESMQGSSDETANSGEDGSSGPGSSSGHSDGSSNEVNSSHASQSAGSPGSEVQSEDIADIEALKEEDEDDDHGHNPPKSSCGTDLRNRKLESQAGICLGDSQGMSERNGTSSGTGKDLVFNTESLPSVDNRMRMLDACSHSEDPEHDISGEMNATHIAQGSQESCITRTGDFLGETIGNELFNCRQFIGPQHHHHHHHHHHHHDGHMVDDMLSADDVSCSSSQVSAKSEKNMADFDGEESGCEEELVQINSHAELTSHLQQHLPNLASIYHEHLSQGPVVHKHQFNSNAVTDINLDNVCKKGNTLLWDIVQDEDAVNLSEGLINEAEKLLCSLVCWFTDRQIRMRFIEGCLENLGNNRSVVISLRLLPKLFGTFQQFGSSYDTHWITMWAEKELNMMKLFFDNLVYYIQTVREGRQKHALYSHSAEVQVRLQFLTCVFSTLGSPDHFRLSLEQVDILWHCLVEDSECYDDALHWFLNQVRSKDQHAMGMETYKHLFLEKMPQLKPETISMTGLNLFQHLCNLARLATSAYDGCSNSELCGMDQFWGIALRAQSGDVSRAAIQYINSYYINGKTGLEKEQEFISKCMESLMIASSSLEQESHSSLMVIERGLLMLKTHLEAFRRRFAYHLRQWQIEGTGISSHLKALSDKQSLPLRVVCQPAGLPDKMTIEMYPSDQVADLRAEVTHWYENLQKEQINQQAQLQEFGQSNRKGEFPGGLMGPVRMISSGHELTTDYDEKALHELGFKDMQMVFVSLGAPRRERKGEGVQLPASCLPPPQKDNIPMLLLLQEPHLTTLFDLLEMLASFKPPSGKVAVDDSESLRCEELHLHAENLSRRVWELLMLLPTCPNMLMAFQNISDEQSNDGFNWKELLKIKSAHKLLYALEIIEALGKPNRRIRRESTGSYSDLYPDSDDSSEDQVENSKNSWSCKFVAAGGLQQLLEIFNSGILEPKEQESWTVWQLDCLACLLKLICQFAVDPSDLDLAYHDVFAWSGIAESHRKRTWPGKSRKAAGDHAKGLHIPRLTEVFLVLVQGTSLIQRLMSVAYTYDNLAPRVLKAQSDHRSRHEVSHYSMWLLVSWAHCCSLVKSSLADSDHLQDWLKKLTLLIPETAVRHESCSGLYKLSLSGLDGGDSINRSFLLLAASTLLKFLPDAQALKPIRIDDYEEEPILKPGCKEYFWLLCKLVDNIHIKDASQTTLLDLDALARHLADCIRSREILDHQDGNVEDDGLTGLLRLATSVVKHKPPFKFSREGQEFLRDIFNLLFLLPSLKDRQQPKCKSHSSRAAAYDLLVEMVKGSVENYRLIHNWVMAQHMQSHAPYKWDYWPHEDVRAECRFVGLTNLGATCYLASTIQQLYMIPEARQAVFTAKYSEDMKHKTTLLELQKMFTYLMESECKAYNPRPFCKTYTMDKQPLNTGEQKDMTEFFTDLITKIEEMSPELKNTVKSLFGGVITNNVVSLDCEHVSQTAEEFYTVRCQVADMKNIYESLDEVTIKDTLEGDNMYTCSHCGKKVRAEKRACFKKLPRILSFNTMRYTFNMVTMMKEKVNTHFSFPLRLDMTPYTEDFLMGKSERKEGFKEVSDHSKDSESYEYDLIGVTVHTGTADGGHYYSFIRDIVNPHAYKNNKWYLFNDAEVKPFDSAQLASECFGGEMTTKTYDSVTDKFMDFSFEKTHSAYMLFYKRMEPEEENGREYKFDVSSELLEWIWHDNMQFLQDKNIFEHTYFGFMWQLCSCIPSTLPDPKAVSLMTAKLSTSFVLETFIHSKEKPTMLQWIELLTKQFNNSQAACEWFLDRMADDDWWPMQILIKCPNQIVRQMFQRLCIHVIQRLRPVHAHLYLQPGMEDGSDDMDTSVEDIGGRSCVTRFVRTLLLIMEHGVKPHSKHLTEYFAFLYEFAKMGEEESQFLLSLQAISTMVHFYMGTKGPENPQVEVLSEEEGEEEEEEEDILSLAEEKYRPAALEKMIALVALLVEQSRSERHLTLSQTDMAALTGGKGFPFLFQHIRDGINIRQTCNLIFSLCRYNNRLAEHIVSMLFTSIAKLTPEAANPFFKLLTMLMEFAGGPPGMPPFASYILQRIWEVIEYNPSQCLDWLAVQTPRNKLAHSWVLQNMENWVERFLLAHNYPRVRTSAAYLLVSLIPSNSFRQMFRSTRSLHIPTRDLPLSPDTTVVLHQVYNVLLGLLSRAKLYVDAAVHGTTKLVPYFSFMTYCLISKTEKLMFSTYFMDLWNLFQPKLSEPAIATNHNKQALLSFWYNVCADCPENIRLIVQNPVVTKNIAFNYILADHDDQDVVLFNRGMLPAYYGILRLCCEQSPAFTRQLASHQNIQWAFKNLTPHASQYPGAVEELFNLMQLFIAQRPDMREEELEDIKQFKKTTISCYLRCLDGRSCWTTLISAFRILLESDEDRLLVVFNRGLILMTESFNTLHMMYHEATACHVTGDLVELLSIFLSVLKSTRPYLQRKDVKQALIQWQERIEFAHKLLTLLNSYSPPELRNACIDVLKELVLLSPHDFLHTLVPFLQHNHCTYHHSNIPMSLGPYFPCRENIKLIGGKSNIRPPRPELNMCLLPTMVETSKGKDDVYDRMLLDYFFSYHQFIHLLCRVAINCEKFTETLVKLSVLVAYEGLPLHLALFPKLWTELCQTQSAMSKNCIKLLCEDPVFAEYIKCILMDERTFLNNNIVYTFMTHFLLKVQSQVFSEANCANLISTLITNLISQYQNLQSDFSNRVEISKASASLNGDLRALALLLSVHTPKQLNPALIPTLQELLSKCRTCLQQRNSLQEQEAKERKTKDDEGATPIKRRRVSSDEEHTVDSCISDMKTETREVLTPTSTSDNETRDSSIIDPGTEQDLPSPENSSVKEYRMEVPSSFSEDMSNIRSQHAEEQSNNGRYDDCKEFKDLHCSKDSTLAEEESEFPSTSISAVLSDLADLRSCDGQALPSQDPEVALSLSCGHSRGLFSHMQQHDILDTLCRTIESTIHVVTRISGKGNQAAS
Method in brief: (§1)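 Labelled DUBs from HEK293T lysate were NeutrAvidin-enriched, digested with LysC and trypsin, and run by diaPASEF LC-MS/MS. Before that, each 495 µg sample in Tris/CHAPS/IGEPAL buffer with protease inhibitors was treated in triplicate with fragment at 200 µM or vehicle for 3 h, then with Biotin-Ahx-Ub-VS at 0.5 µM final for 1 h. Values are average log2 ratios of fragment over vehicle by unpaired t-test, based on global-median-normalised Spectronaut label-free quantities from proteins with ≥2 unique peptides.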

[2] = molecular target: T1, USP36 (UniProt Q9P275)
T1 sequence (whole entry): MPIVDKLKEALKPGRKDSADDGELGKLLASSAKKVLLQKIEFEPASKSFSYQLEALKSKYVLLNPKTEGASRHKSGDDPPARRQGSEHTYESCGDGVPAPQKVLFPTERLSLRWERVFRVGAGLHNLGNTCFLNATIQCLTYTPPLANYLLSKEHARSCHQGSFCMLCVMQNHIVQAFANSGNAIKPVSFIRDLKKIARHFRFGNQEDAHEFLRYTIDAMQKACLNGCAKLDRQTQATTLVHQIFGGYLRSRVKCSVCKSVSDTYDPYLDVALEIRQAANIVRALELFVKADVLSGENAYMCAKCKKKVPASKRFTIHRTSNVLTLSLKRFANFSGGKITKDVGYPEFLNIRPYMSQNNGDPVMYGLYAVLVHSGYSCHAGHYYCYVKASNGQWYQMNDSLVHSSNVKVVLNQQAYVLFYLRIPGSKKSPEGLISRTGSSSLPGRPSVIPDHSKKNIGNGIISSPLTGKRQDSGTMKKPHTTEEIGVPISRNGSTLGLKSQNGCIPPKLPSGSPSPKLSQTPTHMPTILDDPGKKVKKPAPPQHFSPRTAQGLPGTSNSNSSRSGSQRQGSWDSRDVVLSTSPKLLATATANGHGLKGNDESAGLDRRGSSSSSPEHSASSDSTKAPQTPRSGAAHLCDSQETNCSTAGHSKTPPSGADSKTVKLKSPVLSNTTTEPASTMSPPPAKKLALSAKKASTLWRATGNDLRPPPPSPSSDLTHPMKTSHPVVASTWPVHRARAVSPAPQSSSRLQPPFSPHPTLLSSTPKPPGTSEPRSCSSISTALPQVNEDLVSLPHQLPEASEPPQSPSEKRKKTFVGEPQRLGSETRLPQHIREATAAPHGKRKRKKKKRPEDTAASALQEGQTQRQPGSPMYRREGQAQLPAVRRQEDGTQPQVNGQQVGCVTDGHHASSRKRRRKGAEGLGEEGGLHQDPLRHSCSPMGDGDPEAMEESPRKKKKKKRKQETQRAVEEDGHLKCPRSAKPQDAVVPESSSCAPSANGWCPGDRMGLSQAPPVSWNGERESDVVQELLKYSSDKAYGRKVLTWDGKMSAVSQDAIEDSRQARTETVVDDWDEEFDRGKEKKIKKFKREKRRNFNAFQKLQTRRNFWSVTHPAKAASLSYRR
Method in brief: as §1

[3] = molecular target: T2, USP38 (UniProt Q8NB14)
T2 sequence (whole entry): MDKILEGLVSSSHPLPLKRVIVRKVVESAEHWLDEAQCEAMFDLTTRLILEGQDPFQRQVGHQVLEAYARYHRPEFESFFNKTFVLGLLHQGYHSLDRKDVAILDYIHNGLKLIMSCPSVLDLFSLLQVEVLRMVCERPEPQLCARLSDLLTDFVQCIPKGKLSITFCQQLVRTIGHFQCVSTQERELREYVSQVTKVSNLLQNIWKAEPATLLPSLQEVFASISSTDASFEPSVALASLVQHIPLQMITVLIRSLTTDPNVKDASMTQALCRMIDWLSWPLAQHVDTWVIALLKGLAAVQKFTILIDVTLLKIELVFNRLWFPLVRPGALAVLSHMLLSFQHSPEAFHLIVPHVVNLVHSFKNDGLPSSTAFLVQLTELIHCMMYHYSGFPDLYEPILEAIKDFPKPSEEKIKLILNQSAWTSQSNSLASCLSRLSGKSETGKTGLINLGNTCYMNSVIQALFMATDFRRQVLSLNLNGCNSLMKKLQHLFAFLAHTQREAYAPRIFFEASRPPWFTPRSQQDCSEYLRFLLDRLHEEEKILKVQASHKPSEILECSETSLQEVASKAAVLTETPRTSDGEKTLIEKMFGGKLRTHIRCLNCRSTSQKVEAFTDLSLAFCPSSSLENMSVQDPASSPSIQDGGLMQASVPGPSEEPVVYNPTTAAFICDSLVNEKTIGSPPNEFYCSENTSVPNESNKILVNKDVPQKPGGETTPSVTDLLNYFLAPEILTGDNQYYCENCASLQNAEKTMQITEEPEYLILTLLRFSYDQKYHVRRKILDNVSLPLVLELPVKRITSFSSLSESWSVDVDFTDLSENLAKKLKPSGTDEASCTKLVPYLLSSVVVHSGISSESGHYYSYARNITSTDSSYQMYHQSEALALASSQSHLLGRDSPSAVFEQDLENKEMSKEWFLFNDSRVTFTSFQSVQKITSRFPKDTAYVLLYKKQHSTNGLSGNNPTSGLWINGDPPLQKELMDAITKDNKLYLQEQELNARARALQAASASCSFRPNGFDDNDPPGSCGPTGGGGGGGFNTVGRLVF
Method in brief: as §1

[4] = molecular target: T3, USP39 (UniProt Q53GS9)
T3 sequence (whole entry): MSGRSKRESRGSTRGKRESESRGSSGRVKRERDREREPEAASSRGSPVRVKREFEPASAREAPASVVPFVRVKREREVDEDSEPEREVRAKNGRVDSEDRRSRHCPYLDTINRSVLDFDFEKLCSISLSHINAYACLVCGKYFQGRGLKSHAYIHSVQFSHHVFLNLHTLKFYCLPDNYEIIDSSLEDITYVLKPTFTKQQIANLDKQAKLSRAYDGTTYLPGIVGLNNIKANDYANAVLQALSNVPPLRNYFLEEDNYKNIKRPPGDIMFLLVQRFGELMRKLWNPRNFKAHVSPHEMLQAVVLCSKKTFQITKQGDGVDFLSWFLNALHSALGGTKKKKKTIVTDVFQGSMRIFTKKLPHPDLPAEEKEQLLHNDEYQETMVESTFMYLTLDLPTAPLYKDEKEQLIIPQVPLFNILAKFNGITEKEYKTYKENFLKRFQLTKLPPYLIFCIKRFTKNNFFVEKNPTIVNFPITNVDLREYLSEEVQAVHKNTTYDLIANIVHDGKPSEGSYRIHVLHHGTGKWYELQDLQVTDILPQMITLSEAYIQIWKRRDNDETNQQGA
Method in brief: as §1

[5] = molecular target: T4, USP4 (UniProt Q13107)
T4 sequence (whole entry): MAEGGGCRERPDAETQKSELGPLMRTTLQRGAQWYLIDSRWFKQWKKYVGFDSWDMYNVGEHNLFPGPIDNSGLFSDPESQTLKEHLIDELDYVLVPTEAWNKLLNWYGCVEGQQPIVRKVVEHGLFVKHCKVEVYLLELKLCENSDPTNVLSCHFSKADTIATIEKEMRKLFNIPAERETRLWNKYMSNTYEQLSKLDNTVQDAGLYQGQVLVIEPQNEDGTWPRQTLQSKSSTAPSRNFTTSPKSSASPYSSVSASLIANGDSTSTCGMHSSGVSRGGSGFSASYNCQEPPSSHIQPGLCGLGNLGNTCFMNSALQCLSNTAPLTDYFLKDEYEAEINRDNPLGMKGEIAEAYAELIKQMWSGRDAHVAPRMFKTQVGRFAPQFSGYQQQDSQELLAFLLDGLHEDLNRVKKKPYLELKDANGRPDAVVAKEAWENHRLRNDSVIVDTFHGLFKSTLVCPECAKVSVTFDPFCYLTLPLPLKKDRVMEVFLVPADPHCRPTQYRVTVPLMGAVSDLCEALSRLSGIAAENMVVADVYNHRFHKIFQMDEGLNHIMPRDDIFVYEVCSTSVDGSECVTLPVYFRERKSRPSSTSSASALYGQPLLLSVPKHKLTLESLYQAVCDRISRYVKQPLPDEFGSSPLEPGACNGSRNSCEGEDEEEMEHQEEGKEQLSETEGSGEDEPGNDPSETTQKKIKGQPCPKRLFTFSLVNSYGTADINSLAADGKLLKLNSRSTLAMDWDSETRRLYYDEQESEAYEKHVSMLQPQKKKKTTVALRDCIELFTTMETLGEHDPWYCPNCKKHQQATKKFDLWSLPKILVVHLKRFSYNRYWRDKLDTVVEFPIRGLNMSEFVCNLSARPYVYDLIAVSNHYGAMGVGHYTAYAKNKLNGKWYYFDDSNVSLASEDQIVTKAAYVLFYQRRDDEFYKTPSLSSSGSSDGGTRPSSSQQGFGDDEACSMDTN
Method in brief: as §1

Measured: log2 ratio of Biotin-Ahx-Ub-VS probe labelling

Cl.Cn1nccc1C(NC(=O)CCl)c1ccccc1 (stereo not given)
inactive: [1] -0.0966 | [2] 0.193 | [3] -0.0261 | [4] 0.0185 | [5] -0.116
